Source: PubChem BioAssay (Broad Institute)
Tg IFNy HTS: blocks Toxoplasma gondii growth in the presence of IFN-gamma. activity change, negative = inhibition, % (test concentration not listed). Toxoplasma gondii growth in IFN-gamma-treated host cells; active compounds read low. AID 1259416. 3.8% of 69,000 active; in the data active means activity change below about -70%, passing the limit was not always enough;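 further: host cells are HeLa cells infected with Toxoplasma gondii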
Numbers stand for hits; – = inactive. The full list was thinned out, with hits kept by preference.

SMILES	Tg IFNy HTS
CN(C)S(=O)(=O)c1ccc2c(c1)cc(C(=O)NCc1ccccc1Cl)n2Cc1ccncc1	-95
CCCN1C(=O)CCc2cc(NC(C)=O)ccc21	–
Cc1nsc(NC(=O)NC2CCN(Cc3ccccc3Cl)CC2)n1	–
CNC(=O)CC1C(=O)N(Cc2ccccc2)C(=S)N1NC(=O)c1ccccc1 (centres undefined)	–
COc1ccc(Cl)cc1C(=O)Nc1ccc(-c2nc(Cn3cc(C)cn3)c(C)o2)cc1	–
COc1ccccc1-n1cc(-c2ccnc(NCCc3cnccn3)n2)cn1	–
C[C@@H]1CCCCO[C@H](CN(C)CC2CC2)[C@H](C)CN([C@H](C)CO)C(=O)c2cc(NC(=O)c3ccccc3)ccc2O1	–
Cc1ccc(-c2nc(C(=O)N3CCC(C)CC3)c3n2CCCCC3)cc1	–
CC(C)C(NC(=O)c1cccc(-n2cnnc2)c1)c1cccs1 (centres undefined)	–
CN1CCCC(OC(=O)CCc2ccccc2)C1 (centres undefined)	–
Cc1ccccc1C(=O)N1CCC2(CC1)Nc1cc(F)ccc1-n1cccc12	–
Nc1cc(-c2cn[nH]c2C2CCCN(S(=O)(=O)c3ccccc3)C2)ccn1 (centres undefined)	–
CC(C)(C)c1cc(/C=C(\C#N)C(N)=S)cc(C(C)(C)C)c1O	-74
CN(C)C(=O)c1ccc(-c2ccc(C3[C@@H]4CN(Cc5ccccc5Cl)C[C@H]3N4)cc2)cc1 (some centres undefined)	–
Cc1csc(CNC(=O)c2cccc(NCc3cccnc3)c2C)n1	–
CCN1C[C@@H]2CCN(C(=O)c3ccnnc3)CC[C@H]2S1(=O)=O	–
C[C@@H]1CCCCO[C@H](CN(C)Cc2ccncc2)[C@H](C)CN([C@H](C)CO)C(=O)c2cc(NC(=O)Cc3ccccc3)ccc2O1	–
CCCCC(=O)OCC(=O)[C@]1(O)Cc2c(O)c3c(c(O)c2[C@@H](O[C@H]2C[C@H](NC(=O)C(F)(F)F)[C@H](O)[C@H](C)O2)C1)C(=O)c1c(OC)cccc1C3=O	-73
O=C1CCCN1[C@@H]1CN(CCc2ccccc2)[C@H]2CCCO[C@@H]12	–
CN1CCOc2cc(C(=O)N3CCN(C)C(C(=O)O)C3)ccc21 (centres undefined)	–
CCOc1ccc(S(=O)(=O)Nc2ccc3c(c2)CCC(=O)N3CC(C)C)cc1	–
COc1ccc2c(OCc3nnc4ccc(-c5ccccc5)nn34)ccnc2c1	–
CCOc1ccccc1NC(=O)NCC1CNCCOC1 (centres undefined)	–
CSc1ccc(C2c3[nH]c4ccccc4c3CCN2C(=O)c2cccc(N(C)C)c2)cc1 (centres undefined)	–
CCOc1ccc(CNCc2cccs2)cc1OCC	–
SMILES	Tg IFNy HTS
COc1ccc2c(c1)NC1(CCN(C(=O)CC3CCCC3)CC1)c1cccn1-2	–
CC1CN(CCCn2c3ccccc3c3ccccc32)CC(C)N1 (centres undefined)	–
Cc1ccc(C(=O)Nc2c(C(=O)NCc3cccnc3)[nH]c3ccc(C)cc23)cc1	–
COc1ccc(-c2nnc(-c3nc(NC4CCCCC4)c4ccccc4n3)o2)cc1	–
COc1cc2nc(N3CCCN(C)CC3)nc(NC3CCN(Cc4ccccc4)CC3)c2cc1OC	-87.7
COc1cc2c(c(OC)c1OC)-c1ccc(OC)c(=O)cc1C(NC(C)=O)CC2 (centres undefined)	-79
Cc1nc(-c2ccc(F)cc2)sc1CCNS(=O)(=O)c1ccccc1	–
Nc1nccc2c1ncn2[C@@H]1O[C@H](CO)C(O)C1O (some centres undefined)	–
FC(F)(F)c1ccc(C2=NCCO2)cc1	–
Cc1cc(C)n(CC(C)C(=O)NC(Cc2cccs2)c2nccs2)n1 (centres undefined)	–
O=c1[nH]nc(Cc2cccnc2)n1CCc1ccccc1	–
CCOCC1CN(Cc2nccs2)Cc2ccnn2C1 (centres undefined)	–
CCc1ccc(-c2cc3c(=O)n(Cc4nc(-c5ccccc5)oc4C)ccn3n2)cc1	–
CCN1c2cc(Cl)ccc2C(=O)NC12CCN(C(=O)Nc1ccc(OC)cc1)CC2	–
O=C(NCCCC1CCOC1)c1n[nH]c2c1CCCCC2 (centres undefined)	–
O=c1[nH]c2cc3c(cc2cc1CNc1ccc(N2CCCCC2)cc1)CCC3	-98.9
CO[C@@H]1CN(C)C(=O)c2cc(NC(=O)c3ccc(Oc4ccccc4)cc3)ccc2OC[C@@H](C)NC[C@H]1C	-119
CNC(=O)[C@@H]1C[C@@H](N)CN1C(=O)CSC12CC3CC(CC(C3)C1)C2	–
COc1ccc(S(=O)(=O)Nc2ccc3c(c2)C(=O)N([C@@H](C)CO)C[C@@H](C)[C@H](CN(C)S(=O)(=O)c2ccc(Cl)cc2)OCCCC[C@H](C)O3)cc1	-102.2
CCCCNc1nc(-c2nnc(-c3ccccc3)o2)nc2ccccc12	-89
O=C(c1cn[nH]c1-c1cccc(F)c1)N1C[C@@H]2[C@@H]3CC[C@@H](C3)[C@@H]2C1	–
CC(C)C1COC2(CCCN(C(=O)c3cnn4cccnc34)C2)C1 (centres undefined)	–
Cc1nc2ccccc2nc1SCC(=O)Nc1ccccc1OC(C)C	-87.7
O=C(NCCSCc1ccco1)c1cnn(-c2ccccc2)c1C(F)(F)F	–
C[C@@H]1CN([C@@H](C)CO)C(=O)c2cccc(NC(=O)Nc3ccc(F)cc3)c2O[C@@H]1CN(C)S(=O)(=O)c1ccc(Cl)cc1	–
SMILES	Tg IFNy HTS
O=C(Cn1c(=O)cc(C(=O)N2CCCC2)c2ccccc21)Nc1ccc2c(c1)OCCO2	–
Cc1c(C)c(C)c2[nH]c(-c3ccc4c(c3)OCO4)nc2c1C	-95.4
O=C(NC[C@@H]1OC[C@@H]2CCN(Cc3ccccc3)C[C@H]21)C1CC1	–
Cc1cnc2c(C(=O)NCCc3nccc(-c4ccccc4)n3)cnn2c1	–
O=S(=O)(c1ccccc1)N1CC2CN(Cc3ccc(Cl)cc3)C2C1 (centres undefined)	-106
CC(C)(C#N)c1cc(Cn2cncn2)cc(C(C)(C)C#N)c1	–
CCc1noc(-c2cc(=O)n(CC(=O)NCc3ccccc3F)c3ccccc23)n1	–
COCc1nc(NCCc2nc3ccccc3[nH]2)c2cnn(C)c2n1	–
Cc1ccccc1-c1nc(CN2C(=O)CSc3ccc(S(=O)(=O)N4CCCC4)cc32)c(C)o1	-80
CC(NC(=O)c1cc2n(n1)CCN(C)C2)c1ccccc1-n1cccn1 (centres undefined)	–
Cc1cc2c(cc1C)C(=O)NCC(C(=O)NCCc1c[nH]c3ccccc13)O2 (centres undefined)	–
OCCN(Cc1cccnc1)Cc1cccc(Oc2ncccn2)c1	–
CS(=O)(=O)N1CCN(S(=O)(=O)c2ccc3ccccc3c2)CC1	–
CN(C)CC1(O)CCCN(Cc2ccccc2OCC(=O)O)CC1 (centres undefined)	–
C[C@@H]1CN([C@@H](C)CO)C(=O)c2cc(NC(=O)Nc3ccc4c(c3)OCO4)ccc2O[C@@H](C)CCCCO[C@@H]1CN(C)S(=O)(=O)c1ccccc1	–
CC[C@H]1CN2CCc3cc(OC)c(OC)cc3C2C[C@@H]1CC1NCCc2cc(OC)c(OC)cc21 (some centres undefined)	-79
CC(O)c1cccc(-c2cc(N)nc3[nH]ccc23)c1 (centres undefined)	–
Cc1oc(C2CCN(C(=O)Nc3cc(F)cc(F)c3)CC2)nc1C(=O)N1CCCC1	–
COc1ccc(-c2csc(NC(=O)c3ccccc3C)n2)cc1	–
CCCC(C)NS(=O)(=O)Cc1ccccc1 (centres undefined)	–
COc1ccc(-c2nc(CN3C(=O)C(O)(c4ccccc4)c4ccccc43)c(C)o2)cc1 (centres undefined)	-78.3
COc1ccccc1C1(O)CCCN(CC(O)c2ccc(C)cc2)C1 (centres undefined)	–
CCc1ccc(CN2CC[C@@H]3OC[C@H](C(=O)N4CCCO4)C[C@H]3C2)o1	–
Cc1cc(Cl)ccc1OCCCC(=O)N1CCN(C)CC1	–
CC(C)CN1C(=O)N(C)C2(CCN(CC(C)Cc3ccc4c(c3)OCO4)CC2)C1=O (centres undefined)	–
SMILES	Tg IFNy HTS
CCN(Cc1cncn1C)c1ccc(OCCOc2ccccc2OC)cc1	–
CN(C)c1ccc(C(=O)NCc2cccnc2)cc1	–
C=CCc1cc(CN2CCC(N)(C(=O)O)C2)ccc1OC (centres undefined)	–
O=c1c2ccccc2n(Cc2ccc(F)cc2)c2ccccc12	-80.8
Cc1oc(-c2ccc(NC(=O)Cc3ccccc3Cl)cc2)nc1Cn1cccn1	–
C=Cn1cc(CN2CCCC(CNC(=O)c3ccncc3C)C2)cn1 (centres undefined)	–
